Measurements reported in PubChem BioAssay (Tox21).
Where “and” joins values, the source holds several entries; their conditions need not be identical. Identical values can stand only once. Inconclusive results are not listed. A number with no mark means an inactive call. Calls of active or inactive are those of the source. Calls come from the whole dose curve; as a rule, active = well fitted cell-killing curve with a large enough effect in the repeat runs; inconclusive = weak or mixed curves, or effect the other way; inactive = no such curve, though single readings can be large or run the other way.
% is set by controls: 0 for no effect and ±100 for the full control effect; potency is the fitted concentration of half-maximal effect.

Experiment: qHTS assay to identify small molecule antagonists of the thyroid receptor (TR) signaling pathway - cell viability counter screen (AID 743064); note: nearly all actives have a fitted effect of over 50% in size
Conditions: GH3.TRE-Luc viability, CellTiter-Fluor, 24 h; series mostly up to 70.3 µM; activity change, negative = cytotoxic: at the top concentration
Source text: National Center for Advancing Translational Sciences [NCATS]
NIH Chemical Genomics Center [NCGC]
U.S. Environmental Protection Agency [EPA]
National Institutes of Environmental Health Sciences [NIEHS]
National Toxicology Program [NTP]
U.S. Food and Drug Administration [FDA]
Thyroid receptor (TR), a nuclear hormone receptor, plays an important role in development, proliferation, differentiation, metabolism, brain function, and cardiovascular system. […] To profile the Tox21 10K compound library in TR signaling, a cell-based GH3-TRE-Luc assay (GH3.TRE-Luc cell line, developed by the laboratory of Dr. Albertinka J. Murk, Wageningen University) was used to measure the inhibition of TR. GH3 (rat pituitary tumor) cells stably expressing a TR activity sensor consisting of two TR response elements and a luciferase reporter gene. The cytotoxicity of the Tox21 compound library against the GH3.TRE-Luc cell line was tested in parallel by measuring the cell viability using CellTiter-Fluor assay (Promega, Madison, WI) in the same wells.
Tox21 Assay Protocol Summary:
GH3.TRE-Luc cells were dispensed at 1500 cells/4 uL/well into 1536-well white solid bottom plates using a Multidrop Combi dispenser (Thermo Fisher Scientific Inc., Waltham, MA). After the assay plates were incubated at 37 C for 4 hours, 23 nL of library compound or DMSO controls was transferred to the assay plates by a pintool station (Kalypsys, San Diego, CA), followed by addition of 1 ul of T3 (1 nM, final concentration in the wells) to stimulate TR transactivation. The assay plates were incubated at 37 C for 23.5 h, and then 1 uL of CellTiter-Fluor reagent (Promega, Madision, WI) of measuring cytotoxicity was added to each well using a Bioraptr Flying Reagent Dispenser (FRD) workstation (Beckman Coulter, Indianapolis, IN, USA). The plates were incubated at 37C and 5% CO2 for additional 30 min, and fluorescence intensity was measured by a ViewLux plate reader (PerkinElmer, Shelton, CT).
With `BrCC1CO1` (stereo not given) the “activity change, negative = cytotoxic” value was -13% [at 95 µM].
In the case of `NCC1(CC(=O)O)CCCCC1`, the “activity change, negative = cytotoxic” value is reported as 4.62% [at 32.5 µM].
With `Oc1ccc2c3c1O[C@H]1[C@@H](O)C=C[C@H]4[C@@H](C2)NCC[C@@]341` the “activity change, negative = cytotoxic” value was -0.346% [at 95 µM].
In the case of `CC(C)(C)C(=O)Cl`, the “activity change, negative = cytotoxic” value is reported as 16.7% [at 95 µM].
For `ClCCCCCCCl`, the “activity change, negative = cytotoxic” value was 5.5%.
In the case of `Cc1ccc(Cl)c(O)c1`, the “activity change, negative = cytotoxic” value is reported as 22.6%.
`Clc1cc2c(cc1Cl)Oc1cc(Cl)c(Cl)cc1O2` showed an activity change, negative = cytotoxic of 5.73% [at 0.341 µM].
In the case of `Cc1ccc2c(c1)C1CN(C)CCC1N2` (stereo not given), the “activity change, negative = cytotoxic” value is reported as -10.9%.
For `CCCCOC(C)=O`, the “activity change, negative = cytotoxic” value was 2.58% [at 95 µM].
For `CNC(=O)O/N=C(/CSC)C(C)(C)C`, the “activity change, negative = cytotoxic” value was 14.5%.
With `CCOP(=S)(OCC)Oc1ccc(Cl)cc1Cl` the “activity change, negative = cytotoxic” value was -6.5%.
In the case of `C[C@]12C=CC(=O)C=C1CC[C@@H]1[C@@H]2CC[C@@]2(C)[C@H]1CC[C@]2(C)O`, the “activity change, negative = cytotoxic” value is reported as 3.81%.
For `[P]#[In]`, the “activity change, negative = cytotoxic” value was 4.6%.
In the case of `N#CN`, the “activity change, negative = cytotoxic” value is reported as 11%.
With `CON(C)C(=O)Nc1ccc(Br)cc1` the “activity change, negative = cytotoxic” value was 14.6%.
With `Oc1ccc(Cc2ccc(O)cc2)cc1` the “activity change, negative = cytotoxic” value was -18% [at 95 µM].
With `CCN[C@@H](C)Cc1cccc(C(F)(F)F)c1` the “activity change, negative = cytotoxic” value was -29.6%.
With `C[C@@H](N)[C@@H](O)c1ccccc1` the “activity change, negative = cytotoxic” value was 9.75% [at 32.5 µM].
With `O=C(Cl)CCl` the “activity change, negative = cytotoxic” value was -9.08% [at 95 µM].
In the case of `O=C1CCCCC1Cl` (stereo not given), the “activity change, negative = cytotoxic” value is reported as 27.7% [at 95 µM].
With `ClCC1CO1` (stereo not given) the Potency was “inactive”.
In the case of `C=C(C)[C@H]1CN[C@H](C(=O)O)[C@H]1CC(=O)O`, the “activity change, negative = cytotoxic” value is reported as -16.1%.
With `ClCCCCl` the “activity change, negative = cytotoxic” value was 10.6% [at 95 µM].
For `CCCCCCC1CCOC1=O` (stereo not given), the “activity change, negative = cytotoxic” value was -21.7%.
In the case of `O=C(O)C(Br)(Br)Br`, the “activity change, negative = cytotoxic” value is reported as 3.9%.
For `CC[C@@H](CO)NC(=O)[C@@H]1C=C2c3cccc4[nH]cc(c34)C[C@H]2N(C)C1`, the “activity change, negative = cytotoxic” value was 15.9%.
With `OCC(Cl)CCl` (stereo not given) the “activity change, negative = cytotoxic” value was -0.533%.
In the case of `CCC(=O)c1ccc(Cl)cc1`, the “activity change, negative = cytotoxic” value is reported as -9.35%.
With `CN(CCO)CCO` the “activity change, negative = cytotoxic” value was 11.7% [at 95 µM].
In the case of `COc1ccccc1OC`, the “activity change, negative = cytotoxic” value is reported as -0.56%.
In the case of `CC(C)(C1CCC(O)CC1)C1CCC(O)CC1` (stereo not given), the “activity change, negative = cytotoxic” value is reported as -0.999%.
For `CC(C)N(Cc1ccccc1)C(=O)C(C)(C)C`, the “activity change, negative = cytotoxic” value was 13.3%.
With `OP(O)c1ccccc1` the “activity change, negative = cytotoxic” value was 0% [at 95 µM].
In the case of `CCOC(=O)CC(SP(=S)(OC)OC)C(=O)OCC` (stereo not given), the Potency is reported as “inactive”.
In the case of `Cn1c(N)nc2c3cccnc3ccc21`, the Potency is reported as 26 µM (active).
For `O=C(NC(=O)c1c(F)cccc1F)Nc1cc(Cl)c(F)c(Cl)c1F`, the “activity change, negative = cytotoxic” value was 8.01%.
In the case of `CCCOc1nn(C(=O)NS(=O)(=O)c2ccccc2C(=O)OC)c(=O)n1C`, the “activity change, negative = cytotoxic” value is reported as 8.84%.
With `C(COCC1CO1)OCC1CO1` (stereo not given) the “activity change, negative = cytotoxic” value was -21.7%.
With `CNC(=O)NC(O)C(Cl)(Cl)Cl` (stereo not given) the “activity change, negative = cytotoxic” value was -3.01%.
In the case of `CC(C)(C)c1cc(O)ccc1O`, the Potency is reported as 8.41 µM (active) and 68.6 µM (active) and 48.6 µM (active).
